Assay results reported in PubChem BioAssay AID743398 (Broad Institute, 2014).
Among all 300,000 compounds or so, about 3,600 (1.2%) were called active. This is one part of a sample in which actives are shown more often than they occur. No stated cut-off is given here; in the data, active means activation above about 30% (passing the limit was not always enough); inconclusive means no clear call, values can overlap the other calls.

assay: Wnt/beta-catenin pathway activators, primary screen, cell-based, plate reader, single point (AID 743398); conditions: Wnt/beta-catenin reporter cell assay, activator, at 9.35 µM, stronger effect = higher value;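 further: 0% = neutral control wells and 100% = positive control wells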

SMILES	activation
Cc1ccc(OCC(=O)Nn2cnc3ccccc32)cc1	-2.76% (inactive)
COc1cccc(NC(=O)Nc2ccc(F)cc2)c1	4.29% (inactive)
COc1ccc(Cn2c(-c3ccc(Cl)cc3)c[n+]3ccccc23)cc1	68.9% (active)
COc1ccc(CNC(=O)c2ccc(-c3cccnc3)c3ccoc23)cc1OC	-3.07% (inactive)
COc1ccccc1-c1cc(C(=O)N2CCCCC2)no1	0.293% (inactive)
CC(=O)Nc1cccc(-c2csc(Nc3cccc(C)n3)n2)c1	26.8% (inactive)
Cc1ccc(C(=O)c2c(NC(=O)c3ccncc3)sc3c2CCCC3)cc1	38.4% (active)
Clc1ccc(N/N=C/c2cccs2)nn1	3.73% (inactive)
Oc1ccc(CN2CCN(c3ncccn3)CC2)cc1	-0.601% (inactive)
O=[N+]([O-])c1ccc(C(S(=O)(=O)Cc2ccccc2)S(=O)(=O)Cc2ccccc2)cc1	-5.67% (inactive)
O=C(CNC(=O)c1ccccc1)Oc1ccc([N+](=O)[O-])cc1	-0.597% (inactive)
Cc1nn(-c2ccccc2)c(-n2cccc2)c1C(=O)O	-0.442% (inactive)
COc1ccc(Nc2ccc3ccccc3c2)cc1	50.4% (active)
NC(=O)c1c(NC(=O)c2ccccc2)sc2c1CCCC2	1.12% (inactive)
C=CC[C@]12C[C@@]3(O[C@H](c4ccc(C(F)(F)F)cc4)N=C3C[C@H](c3ccc(OC)cc3)[C@H]1C)N(C1CCN(Cc3ccccc3)CC1)C2=O	-5.8% (inactive)
Cc1ccc(NC(=O)c2csc3c2CCCC3)cc1	33.5% (active)
CC(NC(=O)COC(=O)c1cc(=O)[nH]c2ccccc12)c1ccccc1 (stereo unspecified)	-11.1% (inactive)
NC(=O)CSc1nnc(NC(=O)c2ccc3ccccc3c2)s1	39.8% (active)
O=C(Nc1ccccc1F)c1ccc2c(c1)OCO2	44% (active)
Oc1ccc(-n2nnnc2SCc2c(F)cccc2Cl)cc1	-2.71% (inactive)
COc1ccccc1N1CCN(/N=C/c2ccc(O)cc2O)CC1	37.4% (active)
COC(=O)c1ccc2nc(-c3ccc(Cl)cc3)c(Cc3cccc(F)c3)n2c1	11.3% (inactive)

SMILES	activation
CCOc1ccc(C2C(C#N)=C(N)N(N(C)C)C3=C2C(=O)CCC3)cc1 (stereo unspecified)	6.29% (inactive)
COc1cc(OC)cc(-c2cc3ccc(F)cc3cn2)c1	42.1% (active)
COc1cc2ccccc2cc1C(=O)Nc1ccncc1	11.7% (inactive)
Cc1cc2cc3n(c2nn1)N=C(Cl)CC3	-1.61% (inactive)
O=C(COc1ccc2oc3c(c2c1)CCCC3)Nc1ccccn1	39.6% (active)
O=C(C(=O)N1CCC(CNS(=O)(=O)Cc2ccccc2)CC1)c1cc2ccccc2o1	-4.41% (inactive)
O=C(CCCN1C(=O)C(c2ccccc2)Oc2cccnc21)Nc1ccccc1Br (stereo unspecified)	-1.84% (inactive)
CCCC(=O)N=c1sc2cccc(F)c2n1C	5.33% (inactive)
Cc1ccc(S(=O)(=O)N2CCN(C(=O)Cn3c(=O)cnc4ccccc43)CC2)c(C)c1	68.6% (active)
Cc1ccc(OCC(=O)Nc2nnc(-c3ccco3)s2)cc1	-0.584% (inactive)
CC(C)CNC(=O)c1cc(-c2ccc(Br)cc2)on1	26.3% (inactive)
CSc1ccc(CN2CCC2(C)C(=O)NCc2ccccc2Br)cc1 (stereo unspecified)	-0.564% (inactive)
O=C(c1ccncc1)N1CCN(c2ccc3ccccc3n2)CC1	3.16% (inactive)
CCOC(=O)N1CCC(Nc2c(NCCN3CCN(c4cccc(Cl)c4)CC3)c(=O)c2=O)CC1	-0.679% (inactive)
CCc1cc(-c2nnn(CCC3COCCO3)c2CC)ccc1-c1cn(Cc2ccc3ccccc3c2)nn1 (stereo unspecified)	-3.93% (inactive)
O=C(Nc1ccc(O)cc1)c1ccc(NC(=O)c2ccco2)cc1	9.09% (inactive)
CCOc1ccc2nc(NC(=O)c3cc([N+](=O)[O-])ccc3N3CCOCC3)sc2c1	-0.111% (inactive)
O=C(CSc1nc2ccc([N+](=O)[O-])cc2[nH]1)c1ccc(Cl)cc1	-2.13% (inactive)
COC(=O)c1sccc1NN1C(=O)c2ccccc2C1=O	40.2% (active)
Cc1nc(NC(=O)c2ccc3c(c2)OCCO3)ccc1Br	48.4% (active)
CN1C(=O)C(Br)(Br)CC1c1cccnc1 (stereo unspecified)	0.101% (inactive)
C=CCNC(=O)c1ccc2c3n(nc2c1)-c1ccc(C)cc1CO3	38.9% (active)

SMILES	activation
Cc1ccc(S(=O)(=O)N2[C@@H](Cc3ccccc3)CO[C@H]2CC(=O)OCc2ccccc2)cc1	-1.94% (inactive)
CCc1nc2c(OCc3ccc(C(F)(F)F)cc3)cccn2c1N(C)C(=O)CC(C)C	-1.72% (inactive)
O=[N+]([O-])c1cc(Br)c(O)c(/C=N/Nc2nc3ccccc3s2)c1	8.44% (inactive)
CC(=O)C1=C(C)N(Cc2ccccc2)C(=S)NC1c1cccc(Br)c1 (stereo unspecified)	-4.75% (inactive)
CN(C)S(=O)(=O)c1cc(C(=O)Nc2ccn(C)n2)c(Cl)cc1Cl	1.22% (inactive)
O=C(Nc1ccc(NC(=O)c2ccccc2F)cc1)c1ccccc1F	-1.97% (inactive)
COC(=O)C1=C(C)N(Cc2ccc(C(F)(F)F)cc2)C(=NCc2ccccc2)NC1c1ccccc1C(F)(F)F (stereo unspecified)	-11.5% (inactive)
C=CCc1cccc2cc(C(=O)NC3CCCC3)c(=O)oc12	-0.536% (inactive)
CCOC(=O)N1CCN(C(=O)COc2ccc3oc4c(c3c2)CCCC4)CC1	-0.344% (inactive)
Cc1cccc(N2O[C@H]3C=CC2CCCC3)n1	-7.04% (inactive)
COc1ccc(C2=NN(C(=O)c3ccccc3C(=O)O)C(c3ccccc3O)C2)cc1 (stereo unspecified)	42.7% (active)
O=C(NCC(=O)N(CC1CCCO1)C(C(=O)NC1CCCCC1)c1ccccc1)c1ccco1 (stereo unspecified)	-4.62% (inactive)
Cn1nc(N)c2ncc(C(Cl)(Cl)Cl)nc21	-2.14% (inactive)
COc1ccc(-c2ccc3c(n2)CCCN3S(=O)(=O)c2ccc(C)cc2)cc1	-3.98% (inactive)
O=C(O)c1cc([N+](=O)[O-])c(Nc2cccc3ccccc23)c([N+](=O)[O-])c1	0.153% (inactive)
COc1cc(Cl)ccc1OCc1cc(C(=O)N2CC[C@@H]3CCCC[C@H]3C2)no1	18.3% (inactive)
COc1ccc(N=Nc2ccc(O)c(P(=O)(c3ccccc3)c3ccccc3)c2)cc1	1.19% (inactive)
CC(C)C1CCN(C(=O)C2CCC(=O)N(C3CCCCCC3)C2)CC1 (stereo unspecified)	0.269% (inactive)
CCN(C(=O)CSc1ncnc2c1cnn2-c1ccccc1)C1CCS(=O)(=O)C1 (stereo unspecified)	0.526% (inactive)
O=C(Nc1ccncc1)c1cc2ccccc2o1	-4.19% (inactive)
COc1cccc(OCC(=O)NCCS(=O)(=O)N2CCN(c3ccccc3)CC2)c1	-0.863% (inactive)
CC(=O)Nc1ccc(Nc2c3ccccc3nc3ccccc23)cc1	-1.24% (inactive)

SMILES	activation
CCOC(=O)c1cc(-c2sc(NC(=O)c3ccccc3)nc2C)n(-c2ccc(Br)cc2)n1	-1.56% (inactive)
CCOC(=O)C1CCCN(C(=O)c2cc(-c3cccs3)oc2C)CC1 (stereo unspecified)	-1.53% (inactive)
c1ccc2c(c1)nnn2-c1ccncc1	-1.47% (inactive)
CCc1ccccc1NC(=O)CN1CCN(C(=O)c2cc(C3CC3)nn2-c2ccccc2)CC1	-4.73% (inactive)
C=CCN1C(=O)C(Cc2cccc(Cl)c2)S/C1=N/N=C/c1ccco1 (stereo unspecified)	-5.07% (inactive)
Cc1cc(C)nc(N2CCC(C(=O)Nc3ccc4c(c3)OCCO4)CC2)n1	-5.24% (inactive)
CN(CCc1ccccc1)C(=O)c1cccc(NC(=O)Cc2cccc(NC(=O)C3CCCN(C(=O)C4CCC4)C3)c2)c1 (stereo unspecified)	-3.51% (inactive)
CCCCCCN1C[C@H](O)[C@@H](n2cc(C3CC3)nn2)C[C@@H]1c1ccc(Cl)cc1	0.514% (inactive)
CCOC(=O)CNC(=O)N(C)[C@H]1C[C@H]2c3[nH]c4c(-c5ccc6c(c5)OCO6)cccc4c3CCN2C(=O)[C@H]1[C@H](C)O	-4.82% (inactive)
O=C(NCCc1c[nH]c2ccccc12)c1cc2ccccc2oc1=O	40.4% (active)
COC(=O)[C@]12C[C@H](CC(=O)N3CCN(C(=O)C4CC4)CC3)C(=O)N(Cc3ccc4c(c3)OCO4)C1=C[C@H](C(C)(C)C)O[C@@H]2C	-4.23% (inactive)
O=[N+]([O-])c1cccc(C=NN=Cc2ccccc2O)c1	68% (active)
COC(=O)[C@]12C[C@H](CC(=O)NCCc3ccccc3OC)C(=O)N(Cc3ccccc3)C1=C[C@H](C(C)C)O[C@@H]2C1CC1	-2.31% (inactive)
O=C(c1ccc(Cl)cc1)n1cnc2ccccc21	0.992% (inactive)
CC(C)c1cc(C(=O)N(C)C2CCCN(Cc3ccccc3F)C2)n(C)n1 (stereo unspecified)	-4.84% (inactive)
Cc1ccc2nc(-c3ccc(CN4CCC(n5cc(-c6ccccc6)[nH]c5=O)CC4)cc3)c(-c3ccccc3)nc2c1	-0.633% (inactive)
CC(=O)Nc1cccc(-c2cc(NC=O)c3ncc(-c4ccc(F)c(Cl)c4)n3c2)c1	-1.52% (inactive)
Cn1c(CCN2CCN(c3ccccn3)CC2)nc2cc(NS(=O)(=O)c3ccc(F)cc3)ccc21	-2.6% (inactive)
COC(=O)C1=C(C)N(Cc2cccc(C(F)(F)F)c2)C(=NCc2cccc(C(F)(F)F)c2)NC1c1ccccc1C(F)(F)F (stereo unspecified)	-4.8% (inactive)
COc1cc2ccccc2cc1C(=O)Nc1ccc(NC(=O)c2cccs2)cc1	-6.22% (inactive)
